This assay concerns VDR:RXRa (NR concentration 270 nM, RXRa partner concentration 90 nM). Description: PBM binding z-score (relative to random genomic background probes); higher = stronger binding; sequences stand for … in GC…GCGATTGACAGCGTAGAATGAAGG
As for the experimental part: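 Protein-binding microarray (Agilent 4x180K custom design, double-stranded 60-nt probes: 5' GC cap, 34-nt variable region, 24-nt constant primer region; full probe sequence given). Purified or IVT nuclear receptor:RXRα heterodimers (3:1 NR:RXRα, mostly 270:90 nM) or homodimers were incubated for 1 h in PBS with 2% milk and no ligand, then detected with Alexa488 antibodies. Fluorescence from o1-orientation probes (~5 replicates averaged) was converted to z-scores against 500 random hg19 background probes. Variable regions are seed direct-repeat (DR0–DR5) sites, all their single-nucleotide variants and half-site ablations.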
The sequence TCTTCTAGGTCAACGATGGTCAGCTAATCTGCTA displayed a PBM binding z-score of 2.41.
To CCTTACGGGTCACTGACAGGTTGTAGCATTTGGA belongs 3.34; to GCTAGTTGGTCAGTAATAGGTCACACACCGGTCG, 1.73; to CGTCAAAGTTCATCTAAGGTAACGTAAAGCACGC, 5.24.
Regarding CCTTACGGGTCAAGGTTATAACACGGGTGGTACG, the PBM binding z-score was found to be 3.51.
To GGACCAAGGTGAATAGGTCGTTGATGAGTAGGCG belongs 0.886.
To CCTAGTAGGCCAATCTGGGTCACTCAAGGCTTGA belongs 0.875; to TCTTGTAGATAAACAGGAGGTTAAGAAAGATCGA, 0.873; to CCTACTGGGCCATCATGTCATTGATATCAACGTT, 0.0429.
GCGACTGTGGCAAAGCAGGTTACCATAAGGTTGG: the PBM binding z-score was -0.352.
Take GGAACGAGGGCAAGTTGAAAGCAGAGTTTGATGG: the PBM binding z-score was 0.74.
Turning to TCTATTAGTTGAAGGGCAACCAACGAGTCCGTTT, the PBM binding z-score was found to be 1.11.
In turn, GCATATAGGTAATACAGGGTGAAAGTCCGATTGT gave a PBM binding z-score of 0.521.
TCATATAGGTAAACATGTGAAAGTCCGTAAGTTA came in with a PBM binding z-score of 1.1.
As for TCATGTAGATCAACAGGAGGTTAAGAAAGATCGA, the PBM binding z-score came out at 0.591.
GCTAGAAGGCCATTTGGGTCACTCAATGACGGGC came in with a PBM binding z-score of 1.82.
To TCTAGCAGGCCTGAGGGTCACTCAAGAGGTACGG belongs 1.9; to TCAGATAGGTAATACAGGTGAAAGTCGGCATCTA, 0.887; to GCTTACGGGTCAAAGGTTATAGGATGAATAGAAT, 5.56.
As for TCTGCTAGGTCAACGATGCTCAGCTAATCTGCTA, the figure is 1.15.
As for CCTATTAGTTGACCATAAGGGCTACCGAAGCTCG, the figure is 0.25.
ACTCAAAGTTCACTAGGTAACGTAAGATTCAGCT gave a PBM binding z-score of 4.17.
Sequence CCTCGGAGGACAACATGAGGTCAGAGCTGCCAGA had a PBM binding z-score of 2.98.
To CCGACTGGGGCAGAAAGGGTACCATACCATCCGG belongs -0.384; to CGAACTAGGTCAAGGACAGTCAATCTCCGCACGC, 1.61; to AAAATGAGGTTATACGTAGATCAGGGAAGAAAGT, 1.65.
In the case of CCTACTGGGCCAAAGGTCATTGAATCCAATGCTC, the PBM binding z-score was determined as 4.86.
To ATCTAAAGGTCGACGAGGTGAGTATACACCGTTT belongs 5.21; to CATACATGGTCAGCTAGGCCAGAGTAGGGACGGC, -0.459.
To CCTAGCTGGCCAGGGTCACTCAAGCATTTCGCTT belongs 2.36; to CCTAGCAGGCCAATCTGCGTCACTCAAGGCTTGA, -0.714; to TATACAGGCTCAAAGGCCAGAGTACGAATGTCGA, -0.106.
Consider CCTATTAGTTGACCATAAGGGCAACAGAAGCTCG, for which the PBM binding z-score is 0.519.
As for AGTACGAGGGCAATGAGTTGATAGCACGGGTGGC, the figure is 5.08; as for CCTCTGAGGACAGAAGGTCAGAGCTGTCCGCTTT, 1.2; as for TCAGACAGGTGAAGGTAACCCAGGTACGCAGTCG, 0.641.
As for TCTAGTTGGTCATAGGTCACACACTCGAAATGCG, the figure is 3.19; as for CCTACTCGGCCATTCAGAGGTCATTGATCATATG, 4.06; as for TCATATAGGTAAAGGTGAGAGTCGAACGATATGA, 0.633.
As for TCTTGTAGACCAGCAGGTTAAGAAAGCTGGCCAA, the figure is 0.209.
